In PubChem BioAssay:
Potency and affinity values are given separately. Records with an inconclusive call do not appear. A number with no mark means an inactive call.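 The calls were made as follows: active = signal-lowering compounds whose fitted half-maximal concentration is at or below twice the top tested dose in every run; inconclusive = runs disagree, flat 30 to 70% inhibition, or poor curve fit; inactive = the rest.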

assay: CMV-driven luciferase expression suppression in HEK293 – cell-based, luminescence, dry powder, counter-screen for Pax8 inhibitor project, dose response (AID 743020); settings: HEK293 CMV-luciferase reporter, SteadyGlo luminescence, 24 h; series mostly up to 35 µM; activity change, negative = inhibition: at the top concentration;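 also: HEK293 cells stably expressing the CMV luciferase reporter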

First: O=C(NC12CC3CC(CC(C3)C1)C2)c1ccc([N+](=O)[O-])o1
Second: O=C(Nc1cccc(NC(=O)c2cccs2)c1)c1ccc([N+](=O)[O-])o1
The “activity change, negative = inhibition” value of the first is lower: 8.93% for the first, 13.9% for the second.

Compared with `C[C@H](CO)N1C[C@H](C)[C@@H](CN(C)S(=O)(=O)c2ccc(Cl)cc2)OCCCC[C@H](C)Oc2ccc(NS(=O)(=O)c3ccc(Cl)cc3)cc2C1=O`, `Cc1noc(C)c1S(=O)(=O)N(C)C[C@@H]1OCCCC[C@H](C)Oc2ccc(NS(=O)(=O)c3ccc(Cl)cc3)cc2C(=O)N([C@H](C)CO)C[C@@H]1C` is lower in “activity change, negative = inhibition” value: -3.22% for the first, -3.67% for the second.

Compared with `CCCNC(=O)Nc1ccc2c(c1)OC[C@H](C)N(Cc1ccc(-c3ccccn3)cc1)C[C@@H](C)[C@@H](OC)CN(C)C2=O`, `C[C@@H]1CCCCO[C@H](CN(C)Cc2ccc(Cl)c(Cl)c2)[C@H](C)CN([C@@H](C)CO)C(=O)c2cc(NC(=O)Nc3ccccc3)ccc2O1` is lower in “activity change, negative = inhibition” value: 5.23% for the first, 0.83% for the second.

Going from `Cn1c(CCN2CCCC2)nc2cc(NS(=O)(=O)c3ccccc3)ccc21` to `C[C@@H]1CCCCO[C@@H](CN(C)Cc2ccc(C(F)(F)F)cc2)[C@@H](C)CN([C@@H](C)CO)C(=O)c2cc(NS(=O)(=O)c3ccccc3)ccc2O1`, the “activity change, negative = inhibition” value falls from 4.33% to 3.63%.

Going from `C[C@H]1CN([C@@H](C)CO)C(=O)c2cc(NS(=O)(=O)c3ccccc3)ccc2O[C@@H]1CN(C)Cc1ccc(Oc2ccccc2)cc1` to `COc1ccc(NC(=O)Nc2ccc3c(c2)CC(=O)N([C@H](C)CO)C[C@@H](C)[C@@H](CN(C)Cc2ccc(Oc4ccccc4)cc2)O3)cc1`, the “activity change, negative = inhibition” value rises from -5.61% to 3.93%.

Compared with `CCOC(=O)Nc1ccc2c(c1)N(C(=O)CCN(CC)CC)c1ccccc1S2=O` (stereo not given), `CCN(CC)S(=O)(=O)c1cc(NC(=O)Cn2ncc(Cl)c(Cl)c2=O)ccc1C` is lower in “activity change, negative = inhibition” value: 12.7% for the first, -17.5% for the second.

Going from `C[C@@H]1CN([C@@H](C)CO)C(=O)Cc2cc(NC(=O)CCC(F)(F)F)ccc2O[C@H]1CN(C)Cc1ccc(-c2ccccc2)cc1` to `C[C@@H]1CN([C@H](C)CO)C(=O)Cc2cc(NC(=O)Nc3ccc(F)cc3)ccc2O[C@H]1CN(C)Cc1ccc(Cl)c(Cl)c1`, the “activity change, negative = inhibition” value rises from 7.07% to 9.92%.

Going from `CC(=O)[C@@]1(O)Cc2c(O)c3c(c(O)c2[C@H](O[C@H]2C[C@H](N)[C@H](O)[C@H](C)O2)C1)C(=O)c1ccccc1C3=O` to `COc1cccc2c1C(=O)c1c(O)c3c(c(O)c1C2=O)CC(O)(C(=O)CO)CC3OC1CC(N(C)C)C(O)C(C)O1` (stereo not given), the “activity change, negative = inhibition” value rises from -3.85% to 5.83%.

First: COc1ccc(C2=NNC(=Nc3cc(S(=O)(=O)N(C)C)ccc3C)SC2)c(OC)c1
Second: COc1cccc(S(=O)(=O)N2CC[C@H]3[C@@H](CO)N(C)c4ccc(C#Cc5ccc(F)cc5)cc4[C@H]32)c1
The “activity change, negative = inhibition” value of the first is lower: 3.08% for the first, 5.07% for the second.

First: COc1ccc(-c2nc3c(c(SCC(=O)Nc4cccc(O)c4)n2)Cc2c(CO)cnc(C)c2O3)cc1
Second: COc1ccc(NC(=O)c2c(Nc3ccccc3)sc(C(=O)c3ccc(F)cc3)c2N)cc1
The “activity change, negative = inhibition” value of the first is higher: 20.3% for the first, -15.4% for the second.

Going from `C[C@@H]1CCCCO[C@H](CN(C)Cc2ccc(C(F)(F)F)cc2)[C@H](C)CN([C@@H](C)CO)C(=O)c2cc(NS(=O)(=O)c3cccs3)ccc2O1` to `C[C@@H]1CCCCO[C@H](CN(C)Cc2ccc(C(F)(F)F)cc2)[C@H](C)CN([C@H](C)CO)C(=O)c2cc(NS(=O)(=O)c3cccs3)ccc2O1`, the “activity change, negative = inhibition” value rises from -6.48% to 1.46%.

Compared with `CN1c2ccc(-c3cccc(F)c3)cc2[C@@H]2[C@@H](CCN2C(=O)Cc2ccccc2)[C@@H]1CO`, `O=S(=O)(c1ccccc1F)N1CC[C@@H]2[C@@H](CO)Nc3ccc(C4=CCCCC4)cc3[C@@H]21` is higher in “activity change, negative = inhibition” value: 5.06% for the first, 6.1% for the second.

Going from `CCOc1ccc(NC(=O)Nc2cc(OCC(F)(F)F)cc(OCC(F)(F)F)c2)cc1` to `COc1ccc(NC(=O)Nc2ccc3c(c2)C(=O)N([C@@H](C)CO)C[C@@H](C)[C@@H](CN(C)CC2CCCCC2)OCCCC[C@@H](C)O3)cc1`, the “activity change, negative = inhibition” value falls from 19.3% to -3.71%.

Going from `O=C(c1cc([N+](=O)[O-])ccc1N1CCOCC1)N1CCN(c2ccccc2)CC1` to `COC(=O)[C@]12CCCCC=C1N(Cc1ccc(Cl)cc1Cl)C(=O)[C@H](CC(=O)N1CCN(C(=O)c3ccco3)CC1)C2`, the “activity change, negative = inhibition” value rises from -25.1% to 4.73%.

Compared with `O=C(Nc1ccc(Cl)c(Cl)c1)N[C@@H]1CC[C@H](CCn2cc(C3CCCCC3)nn2)O[C@H]1CO`, `C[C@@H]1CN([C@H](C)CO)S(=O)(=O)c2ccc(C#CC3CCCC3)cc2O[C@@H]1CN(C)C(=O)Cc1ccncc1` is higher in “activity change, negative = inhibition” value: 0.524% for the first, 11.6% for the second.

First: CCc1cc(-c2n[nH]c(C)c2-c2nc3ccccc3n2C)c(O)cc1O
Second: C[C@@H]1CN([C@H](C)CO)C(=O)c2cc(NC(=O)Nc3ccc(F)cc3)ccc2O[C@@H](C)CCCCO[C@@H]1CN(C)Cc1ccc2c(c1)OCO2
The “activity change, negative = inhibition” value of the first is higher: 6.76% for the first, 1.71% for the second.

First: O=C(C[C@H]1CC[C@H]2[C@@H](COC[C@@H](O)CN2Cc2ccc(Oc3ccccc3)cc2)O1)N1CCCCC1
Second: C[C@@H]1CCCCO[C@H](CN(C)Cc2ccc(C(F)(F)F)cc2)[C@H](C)CN([C@H](C)CO)C(=O)c2cc(NS(=O)(=O)c3ccccc3)ccc2O1
The “activity change, negative = inhibition” value of the first is lower: 1.71% for the first, 3.76% for the second.

First: CCOc1ccc(C(CN2CCOCC2)C(C)=O)cc1OC (stereo not given)
Second: C[C@@H]1CCCCO[C@@H](CN(C)C(=O)Nc2cccc3ccccc23)[C@H](C)CN([C@H](C)CO)C(=O)c2cc(NS(=O)(=O)c3ccccc3)ccc2O1
The “activity change, negative = inhibition” value of the first is higher: 13% for the first, 1.1% for the second.

Going from `O=C(Nc1cccc(Cl)c1)Nc1nnc(-c2ccncc2)s1` to `OCCCNc1nccc(-c2cc(Nc3cccc(Cl)c3)ncn2)n1`, the “activity change, negative = inhibition” value rises from -51.4% to 2.56%.

In the case of `Cc1ccc(-c2csc3ncnc(Sc4nnc(CN5CCCCCC5=O)o4)c23)cc1`, the “activity change, negative = inhibition” value is reported as 6.16%.

In the case of `C[C@@H]1CCCCO[C@@H](CN(C)Cc2ccc(C(F)(F)F)cc2)[C@@H](C)CN([C@@H](C)CO)C(=O)c2cc(NS(=O)(=O)c3ccc(F)cc3)ccc2O1`, the “activity change, negative = inhibition” value is reported as 1.51% [at 30 µM].
